The values below come from PubChem BioAssay (Tox21).

Structures are written as SMILES. Records with an inconclusive call do not appear. Entries that show only a call come without a potency. Calls of active or inactive are those of the source. The call rests on the fitted dose curve; in most records, active means well fitted inhibition curve with a large enough effect in the repeat runs; inconclusive means weak or mixed curves; inactive means flat fitted curve, though single readings scatter.
Potency means the concentration at half of the fitted maximal effect.

The test deals with Voltage-gated inwardly rectifying potassium channel KCNH2 (Homo sapiens) (UniProt Q12809). In words: Human Ether-a-go-go-Related Gene (hERG) channel small molecule antagonists: fluorescence cell-based qHTS assay (AID 1671200). Further: nearly all actives have a fitted effect of over 50% in size. The following applies: hERG-U2OS cells, FluxOR thallium flux fluorescence; series mostly up to 76.8 µM. An excerpt: National Center for Advancing Translational Sciences [NCATS]
Voltage-gated inwardly rectifying potassium channel KCNH2 (Homo sapiens), sequence (Q12809 whole entry, looked up): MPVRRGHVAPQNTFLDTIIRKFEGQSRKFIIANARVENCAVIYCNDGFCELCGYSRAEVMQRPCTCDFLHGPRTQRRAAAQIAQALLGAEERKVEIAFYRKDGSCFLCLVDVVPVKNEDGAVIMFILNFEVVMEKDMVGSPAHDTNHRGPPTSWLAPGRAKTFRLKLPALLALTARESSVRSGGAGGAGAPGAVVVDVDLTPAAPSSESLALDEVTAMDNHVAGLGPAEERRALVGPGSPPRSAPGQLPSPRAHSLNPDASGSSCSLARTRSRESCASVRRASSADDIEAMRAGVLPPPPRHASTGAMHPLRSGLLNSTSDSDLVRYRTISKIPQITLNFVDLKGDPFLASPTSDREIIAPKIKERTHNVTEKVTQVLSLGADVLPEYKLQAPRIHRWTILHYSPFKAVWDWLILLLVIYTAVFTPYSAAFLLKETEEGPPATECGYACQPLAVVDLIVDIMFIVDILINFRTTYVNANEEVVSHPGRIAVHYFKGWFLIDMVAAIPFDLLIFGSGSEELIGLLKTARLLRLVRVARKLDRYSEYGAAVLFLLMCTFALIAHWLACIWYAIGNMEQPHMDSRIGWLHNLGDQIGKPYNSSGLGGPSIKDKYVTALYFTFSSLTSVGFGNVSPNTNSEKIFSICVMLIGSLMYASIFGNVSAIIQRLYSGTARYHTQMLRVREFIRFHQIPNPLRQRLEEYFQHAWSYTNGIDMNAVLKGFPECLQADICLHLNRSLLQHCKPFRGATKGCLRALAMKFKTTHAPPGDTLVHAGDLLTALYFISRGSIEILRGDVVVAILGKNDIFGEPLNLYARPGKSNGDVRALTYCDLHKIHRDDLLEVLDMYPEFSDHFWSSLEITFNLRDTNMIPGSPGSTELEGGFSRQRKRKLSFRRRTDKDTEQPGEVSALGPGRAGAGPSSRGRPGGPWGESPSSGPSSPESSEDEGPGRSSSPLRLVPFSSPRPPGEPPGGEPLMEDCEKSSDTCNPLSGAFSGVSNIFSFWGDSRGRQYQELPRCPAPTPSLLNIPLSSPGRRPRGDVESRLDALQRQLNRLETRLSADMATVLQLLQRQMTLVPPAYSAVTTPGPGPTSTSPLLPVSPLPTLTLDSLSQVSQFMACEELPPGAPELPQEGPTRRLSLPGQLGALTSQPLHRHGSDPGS
U.S. Environmental Protection Agency [EPA]
National Institutes of Environmental Health Sciences [NIEHS]
National Toxicology Program [NTP]
U.S. Food and Drug Administration [FDA]
Mutations in the hERG channel cause Long QT (LQT) syndrome. LQT syndrome is a cardiac disorder which can cause ventricle arrhythmia and sudden death. Additionally, compounds which block the hERG channel can cause acquired LQT syndrome. Several FDA approved drugs have been removed from the market due to their hERG blocking activity. A cell-based hERG channel inhibition assay can be used to screen chemical compounds that inhibit hERG channel. This assay measures hERG channel activity using thallium ions as surrogate ions to measure potassium into the cells.
Tox21 Assay Protocol Summary:
hERG-U2OS cells were resuspended in culture medium and dispensed into 1536-well, black wall/clear-bottom plates at 1000cells/well/3uL using a Multidrop Combi dispenser (Thermo Fisher, Waltham, MA). After plates were incubated at 37 C overnight, 3 uL of Loading Buffer provided by FluxOR II Potassium Ion Channel Assay kit (Thermo, Carlsbad, CA) was added to each well. The assay plates were then incubated at room temperature in the dark for 1h. […] After the assay plates were incubated at room temperature for 10 min, 1 uL of Stimulus Buffer provided by FluxOR II Potassium Ion Channel Assay kit was added into each well and fluorescence intensity (480nm excitation/540nm emission) was continuously measured for 2 min at 1 second intervals using a Functional Drug Screening System (FDSS) 7000EX kinetic plate reader (Hamamatsu, Japan).
On to `COc1nc(C)nc(NC(=O)NS(=O)(=O)c2ccccc2OCCCl)n1`, for which the Potency result was “inactive”.

In the case of `O=C1CCCc2ccccc21`, the Potency entry was “inactive”. The same measure, in the same setting: the same measure for `NNS(=O)(=O)c1ccc(Oc2ccc(S(=O)(=O)NN)cc2)cc1`: “inactive”.

As to `Cc1c(N)cccc1N`, the Potency result is “inactive”. `CC(=O)O[C@H]1CC[C@@]2(C)C(=CC[C@@H]3[C@@H]2CC[C@]2(C)C(C(C)=O)=CC[C@@H]32)C1`: the Potency entry is “inactive”. The same measure, in the same setting: to `COC(C)CCO` (stereo not given) belongs “inactive”; to `CCCCCCCCCC#N`, “inactive”. With `CCCCN1C[C@H](O)[C@@H](O)[C@H](O)[C@H]1CO`, the Potency result was “inactive”.

`CC(Oc1c(Cl)cccc1Cl)C1=NCCN1` (stereo not given): the Potency result was “inactive”.

In the case of `CCCN(CCC)C(=O)C(CCC(=O)O)NC(=O)c1ccccc1` (stereo not given), the Potency result is “inactive”.

For the compound `CCOC(=O)NCCC[Si](OCC)(OCC)OCC`, the Potency result is “inactive”. Still for that read-out and setting: the same measure for `CCC1(C)NC(=O)NC1=O` (stereo not given): “inactive”.

As to `Cc1c(C(=O)NCCO)[n+](=O)c2ccccc2n1[O-]`, the Potency entry is “inactive”. The same measure, in the same setting: to `OCCN(CCO)CCN(CCO)CCO` belongs “inactive”; to `CCOC(=O)[C@H](CCc1ccccc1)N[C@@H](C)C(=O)N1Cc2cc(OC)c(OC)cc2C[C@H]1C(=O)O`, “inactive”; to `CCNCCO`, “inactive”. Still for that read-out and setting: to `Cc1ncc(CO)c(CN)c1O` belongs “inactive”; to `COc1cc(Cl)ccc1Cl`, “inactive”. `CCOc1ccccc1N`: the Potency was 21.7 µM (active).

With `O=C(O[C@@H](C(=O)O)[C@@H](OC(=O)c1ccccc1)C(=O)O)c1ccccc1`, the Potency result is “inactive”. The same measure, in the same setting: the same measure for `CC(C)CC(=O)OCc1ccccc1`: “inactive”; for `CN(CC1(C)CCCO1)S(=O)(=O)c1ccc(Cl)c(S(N)(=O)=O)c1` (stereo not given): “inactive”; for `CN1CCN(C2=Nc3ccccc3Oc3ccc(Cl)cc32)CC1`: 16.9 µM (active). For `O=C(O)c1ccccc1Nc1cc(Cl)ccc1C(=O)O`, the activity change, negative = inhibition was 6.42% [at 15.8 µM] (inactive). For the compound `COC(=O)C(C)O` (stereo not given), the Potency result was “inactive”. The same measure, in the same setting: the same measure for `CC(C)C1=CC2=CC[C@@H]3[C@](C)(CCC[C@@]3(C)C(=O)O)[C@H]2CC1`: “inactive”; for `CCCCCOc1ccc(C2SC(=O)NC2=O)cc1OCC` (stereo not given): “inactive”. Same read-out and setting: to `CN1[C@@H]2CC[C@H]1CC(OC(=O)c1c[nH]c3ccccc13)C2` (stereo not given in full) belongs 19 µM (active); to `CCN(CC)CCOc1ccc(Cc2ccccc2)cc1`, 7.56 µM (active). Same read-out and setting: the same measure for `OCCN(CCO)c1ccccc1`: “inactive”; for `CN(C)CCOc1ccccc1Cc1ccccc1`: 7.56 µM (active). Consider `CN(C)Cc1ccccc1`, for which the Potency entry was “inactive”.

In the case of `O=C(O)C(=O)Cc1c[nH]c2ccccc12`, the Potency entry was “inactive”. On the same count and under the same terms, to `O=c1[nH]c(=O)n([C@H]2C[C@H](O)[C@@H](CO)O2)cc1C(F)(F)F` belongs “inactive”. With `CC(CNC1CCCCC1)OC(=O)c1ccccc1` (stereo not given), the Potency entry is “inactive”. On the same count and under the same terms, the same measure for `CN(C)C(=O)NC1(c2ccccc2)CCN(CCC[C@]2(c3ccc(Cl)c(Cl)c3)CCCN(C(=O)c3ccccc3)C2)CC1`: 2.08 µM (active).

As for `CC(=O)Nc1ccc(C)c(Cl)c1`, the Potency result was “inactive”. Same read-out and setting: the same measure for `Cc1ccsc1C(=CCCN1CCC[C@@H](C(=O)O)C1)c1sccc1C`: “inactive”; for `Cc1ccccc1C(=O)Nc1ccc(C(=O)N2CCCC(O)c3cc(Cl)ccc32)c(C)c1` (stereo not given): “inactive”.

In the case of `Cc1ccc([N+](=O)[O-])cc1Cl`, the Potency entry is “inactive”.
